Bioassay records as filed in PubChem BioAssay.
Sampled rows, rich in hits. Any-hit rate of the full collection: about 4%.
GDH-TPI counter-1: GDH-TPI coupled enzyme inhibition counter-screen | GDH-TPI coupled enzyme counterscreen, NADH absorbance | hit rate 1.2% among 360,000 | AID 588335 | inhibition, % at 4.8 µM; in the data active = inhibition above about 30%
FBA Mtb inh: inhibitors of M. tuberculosis fructose-bisphosphate aldolase; purified M. tuberculosis FBA, fluorescence read-out; AID 588726; inhibition, % at 1 µM; hit rate 2.3% among 360,000; in the data active = inhibition above about 27%
Target sequence (P9WQA3 whole entry, looked up): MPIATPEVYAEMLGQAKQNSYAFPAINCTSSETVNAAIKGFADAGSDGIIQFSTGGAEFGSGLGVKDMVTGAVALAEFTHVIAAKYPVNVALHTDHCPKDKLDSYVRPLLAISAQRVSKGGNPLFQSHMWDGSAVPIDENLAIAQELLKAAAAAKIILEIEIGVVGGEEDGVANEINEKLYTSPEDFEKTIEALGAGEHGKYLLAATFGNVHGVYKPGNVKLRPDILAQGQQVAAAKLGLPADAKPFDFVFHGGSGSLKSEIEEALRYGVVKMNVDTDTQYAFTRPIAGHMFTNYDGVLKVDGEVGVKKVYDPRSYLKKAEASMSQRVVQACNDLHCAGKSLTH
Mtb betalactam: beta-lactam sensitization of Mtb H37Rv. M. tuberculosis H37Rv growth with meropenem, percent inhibition. inhibition, % at 25 µM. hit rate 0.27% among 330,000;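 also: growth measured after seven days incubation then overnight dye step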
MazF activator: MazEF (E. coli) toxin RNase activation. P0AE70. hit rate 0.32% among 350,000. activation, % at 20 µM. FAM/BHQ RNA-DNA oligo cleavage fluorescence, 5 h; in the data active = activation above about 50%
Target sequence (P0AE70 whole entry, looked up): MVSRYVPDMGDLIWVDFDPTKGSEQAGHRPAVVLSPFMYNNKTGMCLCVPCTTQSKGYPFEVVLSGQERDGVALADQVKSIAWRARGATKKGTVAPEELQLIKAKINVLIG
CCHFV vOTU inh: CCHFV vOTU protease inhibition | Pep-AMC fluorescence | inhibition, % at 11.5 µM | hit rate 0.55% among 370,000; in the data active = inhibition above about 30%
Mtb FBA confirm: confirmation of M. tuberculosis fructose-bisphosphate aldolase inhibitors; purified M. tuberculosis FBA, fluorescence read-out; hit rate 78% among 5,600; AID 651616; shares compounds with FBA Mtb inh; inhibition, % at 1 µM; in the data active = inhibition above about 27%
GDH-TPI counter-2: GDH-TPI inhibition counter-screen for FBA inhibitors; hit rate 81% among 5,600; shares compounds with FBA Mtb inh; inhibition, % at 1 µM; GDH-TPI coupled enzyme counterscreen, fluorescence; AID 652141; in the data active = inhibition above about 10%
GDH-TPI DR: inhibits GDH-TPI coupling enzymes in dose response. IC50, µM. AID 652145. shares compounds with FBA Mtb inh. hit rate 79% among 170. GDH-TPI coupled enzyme assay, fluorescence, artifact counterscreen
Numbers stand for hits; 0 = inactive; - = no result shown; + = active, no number. Unless noted, no rule for the calls is given here.

SMILES	GDH-TPI counter-1	FBA Mtb inh	Mtb betalactam	MazF activator	CCHFV vOTU inh	Mtb FBA confirm	GDH-TPI counter-2	others
O=S1(=O)c2c(cccc2N2CC[C@H](O)C2)O[C@H]2CCN1C2	-	-	-	-	0	-	-
CCNc1nc(Oc2ccc(C#N)cc2)cc(C(F)(F)F)n1	0	56	0	0	0	131	88
COc1ccc(-c2oc3ccccc3c2C(=O)OCc2ccccc2)cc1	0	99	0	0	0	+	175
COc1ccc2c(C)c(C(=O)N3CC[C@@H](N4CCC(O)CC4)[C@H](O)C3)oc2c1	0	45	0	0	0	105	81
O=C(CCNc1cccc(F)c1)c1cc2ccccc2o1	0	28	0	0	0	0	0
CC(C)CNC(=O)OCc1cn(Cc2c(F)cccc2F)nn1	-	-	-	-	0	-	-
Cc1cc(C)n2cc(CSC3=NCCS3)nc2n1	0	53	0	0	0	190	155
COc1ccc(CCNC(=O)c2ccc3c(c2)N(Cc2ccc(C)cc2)CCS3)cc1OC	0	54	0	0	-	64	51
COc1ccccc1-c1cc(-c2ccccc2)nc(SCC(=O)O)c1C#N	0	0	0	0	0	-	-
Cc1cccnc1NC(=O)Nc1cccc2ccccc12	0	56.3	0	0	0	89.9	73.1
CCCn1nnc(NC(=S)NC(=O)c2cccs2)n1	0	37.4	0	0	0	39.2	24.7
Cc1nc2c(C(=O)O)cnn2c(C)c1Cc1ccccc1F	0	0	0	0	0	-	-
Cc1cc(OC(C)C(=O)NCCN2CCOCC2)c2c(C)c(C)c(=O)oc2c1 (stereo not given)	0	51	0	0	0	116	94
CNC(=S)N/N=C/c1ccc(N(C)C)cc1	40	42	0	0	0	+	+
Cc1ccc2cc(-c3noc(C(C)(C)C)n3)c(=O)[nH]c2c1	0	30	0	0	0	65	58
CN(CC(=O)NCc1ccc2c(c1)OCO2)S(=O)(=O)c1ccc(F)cc1	0	0	0	0	0	-	-
CCOC(=O)c1nc(Nc2ccc(Nc3ccccc3)cc2)c2ccccc2n1	0	0	-	0	0	-	-
C[C@]12c3[nH]c4cc(-c5ccco5)ccc4c3CCN1C(=O)[C@@H](CC(=O)NCCc1ccccn1)C[C@@H]2C(=O)N1CCCCC1	0	43.3	-	0	0	68.1	46.7
CCCCNC(=O)C[C@H]1C[C@@]2(C(=O)OC)C(=C[C@H](C(C)C)O[C@@H]2C2CC2)N(Cc2ccc(Cl)cc2Cl)C1=O	-	-	-	-	0	-	-
C=Cc1ccc(C(=O)N2CCC(n3nnc4ncccc43)CC2)cc1	-	-	-	-	0	-	-
CCCCNc1c(-c2ccc(SC(C)CC)cc2)nc2ccccn12 (stereo not given)	0	57	0	0	0	83	72
CCC1Cc2c(nc(N)c3c(N)nc(N4CCOCC4)c(C#N)c23)O1 (stereo not given)	0	37	0	0	0	147	122
COC(=O)CCN(Cc1ccc(OC)cc1OC)S(=O)(=O)c1ccccc1Br	-	-	-	-	0	-	-
Cc1cccc(OC(=O)Nc2ccc(C(=O)O)c(O)c2)c1	0	29	-	0	0	+	180
CC(C)(C)CC(C)(C)Nc1c(-c2ccc(O)cc2)nc2cnccn12	0	59	0	0	0	+	+
SMILES	GDH-TPI counter-1	FBA Mtb inh	Mtb betalactam	MazF activator	CCHFV vOTU inh	Mtb FBA confirm	GDH-TPI counter-2	others
CCCC[C@H]1C2CC(OC(=O)Nc3ccc(F)cc3)C(C2)[C@H]2CCCCN21 (stereo not given in full)	-	-	-	-	0	-	-
Cc1ccc(/C=N/n2c(-c3ccccc3)n[nH]c2=S)cc1	0	0	0	0	0	-	-
C=C(C)COc1ccc(-c2nc(N)ncc2-c2ccc(OC)c(OC)c2)c(O)c1	0	0	0	0	0	-	-
CCCCNc1c(-c2ccc(SC3CCCCC3)c(OC)c2)nc2ccc(C)cn12	0	50	0	0	0	+	193
Cc1cc2nc(-c3ccccc3)cc(=O)n2[nH]1	0	47	0	0	0	+	+
O=S(=O)(Nc1nc2ccccc2nc1NCc1ccco1)c1ccc(Cl)cc1	0	0	0	0	0	-	-
O=c1oc(CCCO)cc2ccc(C#Cc3cccnc3)cc12	0	53	0	0	0	45	37
C/C(=N/NS(=O)(=O)c1ccc(Br)cc1)c1c[nH]c2ccccc12	0	0	0	0	0	-	-
c1ccc(CNC2CCC23CCC(c2ccccc2)CC3)cc1 (stereo not given)	-	-	-	-	0	-	-
CC(=O)OCCCN1CCC2(CCCCC2)C1=O	-	-	-	-	0	-	-
C[C@H]1CN([C@@H](C)CO)C(=O)c2cc(Br)cnc2O[C@H]1CN(C)C(=O)c1cccnc1	0	0	-	0	0	-	-
Cc1cccc(N/N=C/c2c(O)[nH]c(=S)[nH]c2=O)c1	0	0	0	0	0	-	-
CNC(=O)/C(C#N)=C/c1c(N2CCN(c3cccc(Cl)c3)CC2)nc2c(C)cccn2c1=O	0	0	0	0	0	-	-
C=CCCC(=O)N1C[C@H]2CCN(C)[C@H]2C[C@H]1c1ccccc1Br	-	-	-	-	0	-	-
Cc1cc(OCC(C)CN2CCC(C(O)(c3ccccc3)c3ccccc3)CC2)ccc1Br (stereo not given)	-	-	-	-	0	-	-
CC(=O)Nc1ccc(S(=O)(=O)NC2=C(N3CCN(Cc4ccccc4)CC3)C(=O)c3ccccc3C2=O)cc1	0	0	0	0	0	-	-
C[C@@H]1ON(C)[C@H]2C[C@H]3c4cc(-c5ccc(F)cc5)ccc4CCN3C[C@@H]12	-	-	-	-	0	-	-
O=C(O)/C=C\c1cn(-c2ccccc2)nc1-c1cc2ccccc2o1	0	76.5	0	0	0	124.0	101.0
CCCCN(CC)CCNC(=O)c1cc2c(-c3ccccc3F)nn(C)c2s1	0	46	0	0	0	47	35
COC(=O)C1=CN(Cc2cccs2)C=C(C(=O)OC)C1c1ccc(OC)cc1OC	0	85	0	0	0	89	93
COCCCn1c(-c2ccco2)nc2ccccc2c1=O	0	0	0	0	0	-	-
Cc1cc(C)n(-c2ccc(C(=O)Nc3nc4ccccc4s3)cc2)n1	0	0	0	0	0	-	-
O=C(N/N=C/c1c(O)n(CCC2=CCCCC2)c(=S)[nH]c1=O)c1ccccc1	0	0	0	0	0	-	-
O=C(O)c1ccc(/C=N/n2cc(-c3ccccc3)[nH]c2=S)cc1	0	37.4	0	0	0	49.6	38.3
COc1ccc2oc(=O)c(C(=O)n3ccc(C)n3)cc2c1	0	40	0	0	0	78	54
CCc1cc2c(=O)c(-c3cscn3)coc2c(CN(C)C)c1O	0	41.0	0	0	0	161.1	124.8
CCOC(=O)N1CCN(C(=O)c2cn(CCOC)c(=O)c3c2c2ccccc2n3C)CC1	0	43	-	0	0	+	+
COCCN1C(=O)Cc2c1nc(N)c1c(N)nc(N3CCN(c4ccc(F)cc4)CC3)c(C#N)c21	0	0	0	0	0	-	-
Cc1ccccc1C(=O)N(C)[C@H]1C[C@H]2c3[nH]c4ccccc4c3CCN2C(=O)[C@H]1[C@H](C)O	0	0	-	0	0	-	-
O=c1[nH]c(-c2ccccc2)nn1-c1ccc(Br)cc1Br	0	0	0	0	0	-	-
